In PubChem BioAssay (NCATS):
Results filed as inconclusive are left out. Calls of active or inactive are those of the source. Unless noted, calls follow the shape of the dose curve; as a rule, active = well fitted curve in either direction with a large enough effect (not every such curve was filed as active); inconclusive = small, poorly fitted or top-dose-only effect, or another doubt; inactive = flat fitted curve, though single readings scatter.

Experiments:
[1] = AP1 Signaling Pathway (AID 357); also: % is scaled to controls: 0 for no effect and ±100 for the full control effect
How it was run: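 Modulation of EGF-driven AP-1 transcription was assessed with a beta-lactamase reporter in ME-180 cells. Compound and EC50 EGF were co-incubated 5 hours at 37 °C before 2.5-hour CCF4 loading at room temperature and dual-emission reading.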

[2] = NFAT Signaling Pathway (AID 444); details: Jurkat NFAT-bla M1, carbachol, beta-lactamase ratio, 5 h; at 17.2 µM (top of the series) unless noted;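 also: carbachol stimulus at about its EC50 of 1 µM final; % is scaled to controls: 0 for no effect and ±100 for the full control effect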
How it was run: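 Read-out: CCF4 FRET ratio (460 nm/530 nm) after 1 h RT dye loading, used for %activity and AC50 from titration series. Cells: Jurkat NFAT-β-lactamase/M1 line, treated with compound plus 1 uM carbachol for 5 h, 37 °C.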

[3] = Stat Signaling Pathway (AID 446);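 also: ME-180 cervical cancer cells given 40 pM IL-6 alongside compound; SIE-controlled beta-lactamase reporter measured as 460/530 nm FRET emission ratio; % is scaled to controls: 0 for no effect and ±100 for the full control effect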
How it was run: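 Reporter line: ME-180 cervical carcinoma, SIE-beta-lactamase. Treatment: compound with 40 pM IL-6, 5 hrs, 37 C, in low-serum OPTI-MEM with 10 mM HEPES pH 7.3. Detection: 460/530 nm fluorescence.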

[4] = molecular target: Glucocorticoid receptor (Homo sapiens) (UniProt P04150); assay: GR-GFP Redistribution (AID 450;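 active = compounds whose dose series gives a full or clear partial fitted curve of increased nuclear translocation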; also: potency is read from the fitted curve at half-maximal effect); details: U2OS GR-GFP nuclear translocation, laser cytometry, 2 h
[5] = molecular target: Mitogen-activated protein kinase 10 (Mus musculus) (UniProt Q61831); assay: JNK3 AlphaScreen Assay (AID 530);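 also: kinase came from lysate of stimulated human HepG2 cells; signal reports phosphorylation of biotinylated GST-cJun 1-79 at Ser73 with 10 µM ATP; % is scaled to controls: 0 for no effect and ±100 for the full control effect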
How it was run: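 Compound titrations were preincubated 15 minutes at room temperature with substrate, antibody and pre-activated JNK3-containing HepG2 lysate. Reactions were started with 10 uM ATP and stopped with EDTA-containing bead buffer for AlphaScreen detection.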

[6] = molecular target: 3',5'-cyclic-AMP phosphodiesterase 4B (Homo sapiens) (UniProt Q07343); assay: qHTS Assay for Inhibitors of PDE-IV (AID 607; active = well fitted activation curve with a large enough effect in the main read-out, with a control signal flat, not every such curve was filed as active; also: % of control where 0% means no effect)
How it was run: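 Cell-based read-out of cAMP via a modified cyclic nucleotide-gated channel and membrane potential dye (535/590 nm) in HEK293 cells expressing PDE4 endogenously. Compounds tested up to 22.9 uM final; 100 uM RO 20-1724 reference.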

[7] = qHTS Assay for Lipid Storage Modulators (AID 1519; calls by dose curve); details: Drosophila S3 cells, BODIPY lipid droplet/cell ratio, laser cytometry, cells loaded with oleic acid
How it was run: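 Cells seeded at 5,000 per well were treated with compounds over a concentration series and loaded with oleic acid (400 uM, as added). Lipid droplet fluorescence (488 nm excitation, 500-530 nm channel) was read by laser-scanning cytometry and normalized to 20 uM Triacsin C.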

[8] = molecular target: Ubiquitin carboxyl-terminal hydrolase 1 (Homo sapiens) (UniProt O94782); assay: Inhibitors of USP1/UAF1: Pilot qHTS (AID 504865; active = well fitted inhibition curve with a large enough effect; also: nearly all actives have a fitted effect of over 35% in size; also: potency is read from the fitted curve at half-maximal effect)
How it was run: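 USP1/UAF1 complex at 1 nM preincubated 15 min at room temperature with compound, then Ub-Rho substrate added at 150 nM final. Fluorescence (480/540 nm) read kinetically in 50 mM HEPES pH 7.8, 0.5 mM EDTA, 1 mM TCEP, 0.1 mg/ml BSA, 0.01% Tween-20.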

[9] = molecular target: Luciferin 4-monooxygenase (Photinus pyralis) (UniProt P08659); assay: Biochemical firefly luciferase enzyme assay for NPC (AID 624030; active = well fitted inhibition curve with a large enough effect;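 also: purified P. pyralis luciferase at 10 nM with luciferin and ATP substrate; 0% = DMSO and -100% = full luciferase inhibition by PTC124 control; nearly all actives have a fitted effect of over 70% in size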)
How it was run: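 Direct inhibition of firefly luciferase enzyme (10 nM final, 50 mM Tris Acetate) assessed by luminescence within 5 minutes. Percent activity scaled between DMSO and PTC124 positive control, with concentration-effect curves classified by fit quality and response.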

[10] = qHTS profiling for inhibitors of Plasmodium falciparum proliferation (AID 504749; active = well fitted inhibition curve with a large enough effect;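 also: 0% = DMSO vehicle and full inhibition = artemisinin control; nearly all actives have a fitted effect of over 60% in size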); details: P. falciparum in erythrocytes, SYBR Green DNA, 72 h
How it was run: (§1)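 Infected RBCs, 0.3% parasitemia/2.5% Hct final; cpd 72 h, 37 C, 5% CO2; lysis buffer with saponin/triton/SYBR Green I, o/n RT dark; FI 485/535; norm. to artemisinin (0.29 uM) and DMSO.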

[11] = test system: C2A; assay: as above; details: P. falciparum in erythrocytes, SYBR Green DNA, 72 h; series mostly up to 12.8 µM
How it was run: as §1

[12] = test system: CP238; assay: as above; details: P. falciparum in erythrocytes, SYBR Green DNA, 72 h; series mostly up to 12.8 µM
How it was run: as §1

[13] = test system: CP256; assay: as above; details: P. falciparum in erythrocytes, SYBR Green DNA, 72 h; series mostly up to 12.8 µM
How it was run: as §1

[14] = test system: FAB9; assay: as above; details: P. falciparum in erythrocytes, SYBR Green DNA, 72 h; series mostly up to 12.8 µM
How it was run: as §1

[15] = test system: JCK; assay: as above; details: P. falciparum in erythrocytes, SYBR Green DNA, 72 h; series mostly up to 12.8 µM
How it was run: as §1

[16] = test system: PC49; assay: as above; details: P. falciparum in erythrocytes, SYBR Green DNA, 72 h; series mostly up to 12.8 µM
How it was run: as §1

[17] = test system: SC27B; assay: as above; details: P. falciparum in erythrocytes, SYBR Green DNA, 72 h; series mostly up to 12.8 µM
How it was run: as §1

[18] = test system: W2; assay: as above; details: P. falciparum in erythrocytes, SYBR Green DNA, 72 h; series mostly up to 12.8 µM
How it was run: as §1

[19] = molecular target: Glucocorticoid receptor (Homo sapiens) (UniProt P04150); assay: GR-EFC Redistribution (AID 451; calls by dose curve; also: potency is read from the fitted curve at half-maximal effect); details: CHO-K1 GR-EFC translocation, beta-gal luminescence, 2 h
How it was run: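 Translocation of GR-ED fusion to nuclear EA restores b-gal, read by luminescence after 1 h room-temperature detection. Engineered CHO-K1 biosensor cells, 1,000/well, exposed 2 h at 37 C to titrations up to 46 uM final.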

[20] = measured here: cell count channel max response
[21] = measured here: lipid channel max response
[22] = at 12.8 µM (top of the series), parasite line A
[23] = at 12.8 µM (top of the series), parasite line B

Chain of Luciferin 4-monooxygenase (Photinus pyralis) (P08659 whole entry, looked up): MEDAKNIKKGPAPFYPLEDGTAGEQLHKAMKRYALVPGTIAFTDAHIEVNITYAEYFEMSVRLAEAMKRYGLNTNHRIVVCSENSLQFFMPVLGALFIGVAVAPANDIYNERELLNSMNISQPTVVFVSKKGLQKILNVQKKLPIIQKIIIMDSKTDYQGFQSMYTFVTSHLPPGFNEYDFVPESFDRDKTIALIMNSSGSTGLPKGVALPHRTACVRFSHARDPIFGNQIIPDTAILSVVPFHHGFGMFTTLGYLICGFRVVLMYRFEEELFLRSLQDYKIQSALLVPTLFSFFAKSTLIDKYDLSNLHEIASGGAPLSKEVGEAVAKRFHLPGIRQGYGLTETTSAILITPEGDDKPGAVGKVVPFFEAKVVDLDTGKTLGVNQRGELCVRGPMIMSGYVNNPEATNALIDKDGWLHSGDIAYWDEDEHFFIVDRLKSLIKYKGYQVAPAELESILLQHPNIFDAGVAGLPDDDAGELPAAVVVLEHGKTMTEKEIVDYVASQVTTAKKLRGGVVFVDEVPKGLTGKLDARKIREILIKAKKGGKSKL
Chain of 3',5'-cyclic-AMP phosphodiesterase 4B (Homo sapiens) (Q07343 whole entry, looked up): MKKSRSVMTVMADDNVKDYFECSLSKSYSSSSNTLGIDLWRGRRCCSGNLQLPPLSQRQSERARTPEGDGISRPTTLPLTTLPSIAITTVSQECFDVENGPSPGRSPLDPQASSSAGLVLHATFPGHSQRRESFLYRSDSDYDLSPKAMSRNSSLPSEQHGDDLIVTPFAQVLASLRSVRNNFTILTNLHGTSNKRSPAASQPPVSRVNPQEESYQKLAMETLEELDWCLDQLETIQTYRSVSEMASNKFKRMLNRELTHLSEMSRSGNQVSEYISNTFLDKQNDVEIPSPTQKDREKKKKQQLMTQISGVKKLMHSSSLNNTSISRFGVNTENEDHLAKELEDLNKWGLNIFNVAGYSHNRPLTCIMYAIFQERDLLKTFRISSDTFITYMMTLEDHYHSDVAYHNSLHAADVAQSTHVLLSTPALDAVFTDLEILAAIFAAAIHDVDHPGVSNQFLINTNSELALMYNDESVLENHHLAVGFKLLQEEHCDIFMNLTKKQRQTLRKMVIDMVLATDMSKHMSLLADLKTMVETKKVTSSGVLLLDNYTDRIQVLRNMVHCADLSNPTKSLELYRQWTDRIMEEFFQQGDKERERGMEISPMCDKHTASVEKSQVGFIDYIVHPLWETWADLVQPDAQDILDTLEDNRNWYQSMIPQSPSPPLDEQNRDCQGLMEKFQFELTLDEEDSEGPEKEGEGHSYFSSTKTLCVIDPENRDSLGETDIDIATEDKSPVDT
Chain of Glucocorticoid receptor (Homo sapiens) (P04150 whole entry, looked up, the tested form may be a part): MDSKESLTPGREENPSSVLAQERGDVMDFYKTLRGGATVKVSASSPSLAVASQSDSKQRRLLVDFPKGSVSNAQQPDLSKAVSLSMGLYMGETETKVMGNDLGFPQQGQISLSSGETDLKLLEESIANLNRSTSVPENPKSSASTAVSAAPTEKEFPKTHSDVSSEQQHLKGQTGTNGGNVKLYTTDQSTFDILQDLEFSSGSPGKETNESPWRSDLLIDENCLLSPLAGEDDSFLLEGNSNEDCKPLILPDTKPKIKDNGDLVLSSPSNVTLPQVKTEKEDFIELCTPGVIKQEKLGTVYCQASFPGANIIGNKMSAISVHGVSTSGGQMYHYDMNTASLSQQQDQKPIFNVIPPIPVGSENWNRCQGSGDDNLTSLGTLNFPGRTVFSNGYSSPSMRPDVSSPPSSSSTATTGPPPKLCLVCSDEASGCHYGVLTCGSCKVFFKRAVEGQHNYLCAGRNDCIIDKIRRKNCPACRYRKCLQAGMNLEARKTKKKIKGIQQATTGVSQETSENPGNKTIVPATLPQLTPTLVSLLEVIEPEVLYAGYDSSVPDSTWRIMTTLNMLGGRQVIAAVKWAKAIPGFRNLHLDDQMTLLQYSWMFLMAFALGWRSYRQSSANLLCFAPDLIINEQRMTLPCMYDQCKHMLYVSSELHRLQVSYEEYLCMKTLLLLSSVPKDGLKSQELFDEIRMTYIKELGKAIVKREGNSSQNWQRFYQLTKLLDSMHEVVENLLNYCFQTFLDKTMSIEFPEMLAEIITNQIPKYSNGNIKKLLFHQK
Chain of Ubiquitin carboxyl-terminal hydrolase 1 (Homo sapiens) (O94782 whole entry, looked up): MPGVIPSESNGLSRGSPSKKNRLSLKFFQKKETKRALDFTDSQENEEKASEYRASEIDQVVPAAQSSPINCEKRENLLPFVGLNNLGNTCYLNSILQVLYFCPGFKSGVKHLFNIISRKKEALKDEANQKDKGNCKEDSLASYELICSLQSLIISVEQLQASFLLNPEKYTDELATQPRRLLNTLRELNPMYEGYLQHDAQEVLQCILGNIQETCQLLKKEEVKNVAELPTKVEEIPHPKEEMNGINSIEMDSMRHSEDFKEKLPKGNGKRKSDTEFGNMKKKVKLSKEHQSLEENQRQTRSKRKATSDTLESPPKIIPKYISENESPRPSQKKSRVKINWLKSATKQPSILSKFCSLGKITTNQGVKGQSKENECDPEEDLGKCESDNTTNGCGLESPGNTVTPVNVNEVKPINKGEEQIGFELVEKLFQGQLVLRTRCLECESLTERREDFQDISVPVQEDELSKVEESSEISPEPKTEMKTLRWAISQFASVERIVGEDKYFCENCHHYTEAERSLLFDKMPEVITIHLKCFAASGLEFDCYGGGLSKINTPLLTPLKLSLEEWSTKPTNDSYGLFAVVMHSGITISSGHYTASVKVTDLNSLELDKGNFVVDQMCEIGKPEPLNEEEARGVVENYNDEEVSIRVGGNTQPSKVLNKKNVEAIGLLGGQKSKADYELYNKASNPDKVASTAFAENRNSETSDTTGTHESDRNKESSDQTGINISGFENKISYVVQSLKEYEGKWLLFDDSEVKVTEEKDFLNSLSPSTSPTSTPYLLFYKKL

CC(=O)OCC(=O)[C@@]12OC(C)(C)O[C@@H]1C[C@H]1[C@H]3C[C@H](F)C4=CC(=O)C=C[C@@]4(C)[C@]3(F)[C@H](O)C[C@@]12C
-17.4%: max response [7, 21]
-13.1%: max response [7, 20]
active: Potency [4] 0.00175 µM
inactive: outcome [1] | activity change, negative = inhibition [2] -1.01% | outcome [3] | Potency [5] | outcome [6] | activity change, negative = inhibition ([7]; at 25.7 µM (top of the series)) -1.78% | Potency [8] | Potency [9] | activity, negative = inhibition [10, 22] -6.81% | activity, negative = inhibition [10, 23] -12% | Potency [11] | Potency [12] | Potency [13] | Potency [14] | Potency [15] | Potency [16] | Potency [17] | Potency [18]

O=C1OCCN1/N=C\c1ccc([N+](=O)[O-])o1
-13.3%: max response [7, 20]
inactive: outcome [1] | activity change, negative = inhibition [2] -2.86% | outcome [3] | Potency [4] > 20.6 µM | Potency [19] > 20.6 µM | Potency [5] | outcome [6] | activity change, negative = inhibition ([7]; at 25.7 µM (top of the series)) -2% | Potency [8]
-14.3%: max response [7, 21]

Cc1cn([C@@H]2C[C@H](N=[N+]=N)[C@H](CO)O2)c(=O)[nH]c1=O
inactive: outcome [1] | activity change, negative = inhibition [2] -2.1% | outcome [3] | Potency [4] > 20.6 µM | Potency [19] > 20.6 µM | Potency [5] | outcome [6] | activity change, negative = inhibition ([7]; at 25.7 µM (top of the series)) -0.533% | Potency [8]
-19.5%: max response [7, 20]
-18.3%: max response [7, 21]

C=C1C[C@@]23C[C@]1(O)CC[C@@H]2[C@]12C=C[C@@H](O)[C@](C)(C(=O)O1)[C@H]2[C@H]3C(=O)O
inactive: outcome [1] | activity change, negative = inhibition [2] -11.2% | outcome [3] | Potency [4] > 20.6 µM | Potency [19] > 20.6 µM | Potency [5] | outcome [6] | activity change, negative = inhibition ([7]; at 25.7 µM (top of the series)) 1.67% | Potency [8]
0.159%: max response [7, 20]
3.63%: max response [7, 21]

N[C@H](Cc1cc(I)c(Oc2cc(I)c(O)c(I)c2)c(I)c1)C(=O)O
21%: max response [7, 21]
20.1%: max response [7, 20]
inactive: outcome [1] | activity change, negative = inhibition [2] -8.92% | outcome [3] | Potency [4] > 20.6 µM | Potency [19] > 20.6 µM | outcome [6] | activity change, negative = inhibition ([7]; at 25.7 µM (top of the series)) 1.16% | Potency [8]

C[C@@H]1[C@H](C)CC[C@@]2(C(=O)O[C@H]3O[C@@H](CO[C@H]4O[C@@H](CO)[C@@H](O[C@H]5O[C@@H](C)[C@@H](O)[C@@H](O)[C@@H]5O)[C@@H](O)[C@@H]4O)[C@@H](O)[C@@H](O)[C@@H]3O)CC[C@]3(C)C(=CC[C@H]4[C@@]5(C)C[C@@H](O)[C@@H](O)[C@](C)(CO)[C@@H]5CC[C@@]43C)[C@@H]12
inactive: outcome [1] | activity change, negative = inhibition [2] -1.63% | outcome [3] | Potency [4] > 20.6 µM | Potency [19] > 20.6 µM | Potency [5] | outcome [6] | activity change, negative = inhibition ([7]; at 25.7 µM (top of the series)) -3.24% | Potency [8]
-4%: max response [7, 20]
-10.2%: max response [7, 21]

C[C@@]12CCC(=O)C[C@@H]1CC(=O)[C@H]1[C@H]3CCC[C@]3(C)C(=O)C[C@@H]12 (tested in a mixture with another compound)
2.78%: max response [7, 20]
inactive: outcome [1] | activity change, negative = inhibition [2] -7.43% | outcome [3] | Potency [19] > 20.6 µM | Potency [5] | outcome [6] | activity change, negative = inhibition ([7]; at 25.7 µM (top of the series)) 0.558% | Potency [8]
4.64%: max response [7, 21]

NC[C@@H]1O[C@H](O[C@@H]2[C@H](O[C@@H]3O[C@H](CO)[C@@H](O)[C@@H]3O)[C@@H](O)[C@@H](N)C[C@H]2N)[C@@H](N)[C@H](O)[C@@H]1O
-11.1%: max response [7, 21]
-8.12%: max response [7, 20]
inactive: outcome [1] | activity change, negative = inhibition [2] -8.79% | outcome [3] | Potency [4] > 20.6 µM | Potency [19] > 20.6 µM | Potency [5] | outcome [6] | activity change, negative = inhibition ([7]; at 25.7 µM (top of the series)) -2.12% | Potency [8] | Potency [9] | activity, negative = inhibition [10, 22] -3.69% | activity, negative = inhibition [10, 23] 2.48% | Potency [11] | Potency [12] | Potency [13] | Potency [14] | Potency [15] | Potency [16] | Potency [17] | Potency [18]

CC(=O)OCC(=O)[C@@]1(OC(C)=O)[C@H](C)C[C@H]2[C@@H]3C[C@H](F)C4=CC(=O)C=C[C@@]4(C)[C@]3(F)[C@H](O)C[C@@]21C
-15.4%: max response [7, 20]
inactive: outcome [1] | activity change, negative = inhibition [2] 4% | outcome [3] | Potency [5] | outcome [6] | activity change, negative = inhibition ([7]; at 25.7 µM (top of the series)) -2.11% | Potency [8]
-17.2%: max response [7, 21]
active: Potency [4] 0.00203 µM | Potency [19] 0.0775 µM

CN1CCCN=C1/C=C\c1cccs1
inactive: outcome [1] | activity change, negative = inhibition [2] -25.3% | outcome [3] | Potency [4] > 20.6 µM | Potency [19] > 20.6 µM | Potency [5] | outcome [6] | activity change, negative = inhibition ([7]; at 25.7 µM (top of the series)) 0.765% | Potency [9]
-6.05%: max response [7, 20]
-6.06%: max response [7, 21]

c1ccc2c(c1)CCC[C@@H]2C1=NCCN1
4.77%: max response [7, 20]
inactive: outcome [1] | activity change, negative = inhibition [2] 4.55% | outcome [3] | Potency [5] | outcome [6] | activity change, negative = inhibition ([7]; at 25.7 µM (top of the series)) 1.29% | Potency [8] | Potency [9] | activity, negative = inhibition ([10]; at 28.7 µM (top of the series), parasite line A) 13.7% | activity, negative = inhibition ([10]; at 28.7 µM (top of the series), parasite line B) -0.664% | Potency [11] | Potency [12] | Potency [13] | Potency [14] | Potency [15] | Potency [16] | Potency [17] | Potency [18]
6.92%: max response [7, 21]

O=c1cc(-c2ccc(O)cc2)oc2c([C@H]3O[C@@H](CO)[C@@H](O)[C@@H](O)[C@@H]3O)c(O)cc(O)c12
-1.3%: max response [7, 20]
1.02%: max response [7, 21]
inactive: outcome [1] | activity change, negative = inhibition [2] 2.91% | outcome [3] | Potency [4] > 20.6 µM | Potency [19] > 20.6 µM | Potency [5] | outcome [6] | activity change, negative = inhibition ([7]; at 25.7 µM (top of the series)) -1.45% | Potency [8]

Fc1ccc(Nc2nc(-c3cccnc3)nc3ccccc23)cc1
-6.31%: max response [7, 20]
0.257%: max response [7, 21]
inactive: outcome [1] | activity change, negative = inhibition [2] -9.74% [at 7.69 µM] | outcome [3] | Potency [19] > 46 µM | Potency [5] | activity change, negative = inhibition ([7]; at 57.5 µM (top of the series)) 7.7%
active: Potency [8] 39.8 µM
